# Measurements taken from the supplement of paper PMC10849652.
# About 7,900 targets were measured; listed, in parts, are those with a hit and a random draw of the rest. About 0.6% of all pairs of compound and target were hits. Values without a mark were called inactive.
# How the values were obtained:
# Test in all cases: log2 fold change, soluble protein after heating vs DMSO (PISA); higher = thermal stabilisation; K562 cells, 10 uM, 30 min; active = over 0.2 and 3.5 SD of the protein, either way, in both replicates (recomputed)
# [1] = compound: CS(=O)(=O)c1ccc(-c2cnc(N)c(C(=O)Nc3ccccc3)n2)cc1
# In short: (§1)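 Thermal stability values are relative to control samples and come from duplicates. They are expressed as log2 fold changes. For measurement, K562 cells (2×10^6 cells/mL) received 10 μM compound for 30 min, and aliquots were heated for 3 min over 48°C-58°C, pooled, and extracted at 4°C in PBS with 0.5% NP-40. Soluble protein, the supernatant after 21,000xg for 90 min, was quantified by TMTpro 16plex LC-MS/MS with equalised channel sums.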
# [2] = compound: C[C@H](C1=CC=C(C=C1)C(=O)NC2=C3C=CNC3=NC=C2)N
# In short: as §1
# duvelisib = compound: C[C@H](Nc1ncnc2nc[nH]c12)c1cc2cccc(Cl)c2c(=O)n1-c1ccccc1 [duvelisib]
# In short: as §1
# tozasertib = compound: Cc1cc(Nc2cc(N3CCN(C)CC3)nc(Sc3ccc(NC(=O)C4CC4)cc3)n2)n[nH]1 [tozasertib]
# In short: as §1
# [3] = compound: Cc1cc(SCc2sc(-c3ccc(C(F)(F)F)cc3)nc2C)ccc1OCC(=O)O
# In short: as §1
# crizotinib = compound: C[C@@H](Oc1cc(-c2cnn(C3CCNCC3)c2)cnc1N)c1c(Cl)ccc(F)c1Cl [crizotinib]
# In short: as §1
# [4] = compound: C[C@@H]1COCCN1C2=NC(=NC(=C2)C3(CC3)S(=O)(=O)C)C4=C5C=CNC5=CC=C4
# In short: as §1
# gandotinib = compound: Cc1cc(Nc2cc(CN3CCOCC3)c3nc(C)c(Cc4ccc(Cl)cc4F)n3n2)n[nH]1 [gandotinib]
# In short: as §1
# doramapimod = compound: Cc1ccc(-n2nc(C(C)(C)C)cc2NC(=O)Nc2ccc(OCCN3CCOCC3)c3ccccc23)cc1 [doramapimod]
# In short: as §1
# ispinesib = compound: Cc1ccc(C(=O)N(CCCN)[C@@H](c2nc3cc(Cl)ccc3c(=O)n2Cc2ccccc2)C(C)C)cc1 [ispinesib]
# In short: as §1
# Chain of UniProt Q9NUN5 (Q9NUN5 whole entry, looked up): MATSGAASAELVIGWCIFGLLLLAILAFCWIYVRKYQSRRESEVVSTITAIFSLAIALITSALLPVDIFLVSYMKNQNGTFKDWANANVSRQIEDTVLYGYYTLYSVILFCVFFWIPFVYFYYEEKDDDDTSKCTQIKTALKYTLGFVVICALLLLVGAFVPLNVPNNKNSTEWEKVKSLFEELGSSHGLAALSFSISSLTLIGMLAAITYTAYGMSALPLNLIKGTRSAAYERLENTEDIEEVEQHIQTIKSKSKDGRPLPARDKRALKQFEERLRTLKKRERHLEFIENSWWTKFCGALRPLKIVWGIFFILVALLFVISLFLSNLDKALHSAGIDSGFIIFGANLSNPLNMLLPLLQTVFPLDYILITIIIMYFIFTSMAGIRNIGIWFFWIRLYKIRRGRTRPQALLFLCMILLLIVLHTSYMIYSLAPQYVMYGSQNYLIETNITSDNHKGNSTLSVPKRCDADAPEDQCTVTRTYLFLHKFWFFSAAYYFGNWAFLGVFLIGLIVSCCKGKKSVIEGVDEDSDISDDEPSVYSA
# Chain of UniProt Q13163 (Q13163 whole entry, looked up): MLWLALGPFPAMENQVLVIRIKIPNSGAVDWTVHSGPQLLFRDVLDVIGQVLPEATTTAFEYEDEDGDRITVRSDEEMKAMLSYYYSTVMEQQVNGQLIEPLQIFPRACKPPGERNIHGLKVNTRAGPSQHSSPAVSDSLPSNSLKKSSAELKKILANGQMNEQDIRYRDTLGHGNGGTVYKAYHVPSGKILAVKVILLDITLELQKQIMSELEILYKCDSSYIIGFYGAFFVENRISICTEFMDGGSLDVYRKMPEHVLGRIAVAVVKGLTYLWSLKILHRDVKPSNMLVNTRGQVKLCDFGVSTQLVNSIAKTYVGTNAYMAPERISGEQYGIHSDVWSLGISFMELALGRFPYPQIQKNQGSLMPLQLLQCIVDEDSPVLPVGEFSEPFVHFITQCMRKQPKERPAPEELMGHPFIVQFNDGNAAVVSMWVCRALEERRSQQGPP
# Chain of UniProt Q5SW96 (Q5SW96 whole entry, looked up): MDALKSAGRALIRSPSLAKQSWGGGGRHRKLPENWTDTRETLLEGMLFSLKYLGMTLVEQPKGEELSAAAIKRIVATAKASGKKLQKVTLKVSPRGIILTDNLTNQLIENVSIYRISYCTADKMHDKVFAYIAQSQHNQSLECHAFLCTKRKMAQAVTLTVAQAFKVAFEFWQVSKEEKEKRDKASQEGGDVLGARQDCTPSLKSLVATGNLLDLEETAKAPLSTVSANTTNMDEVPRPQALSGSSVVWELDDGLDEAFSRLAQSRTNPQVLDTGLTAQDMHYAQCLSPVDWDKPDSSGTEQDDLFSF
# Chain of UniProt P43361 (P43361 whole entry, looked up): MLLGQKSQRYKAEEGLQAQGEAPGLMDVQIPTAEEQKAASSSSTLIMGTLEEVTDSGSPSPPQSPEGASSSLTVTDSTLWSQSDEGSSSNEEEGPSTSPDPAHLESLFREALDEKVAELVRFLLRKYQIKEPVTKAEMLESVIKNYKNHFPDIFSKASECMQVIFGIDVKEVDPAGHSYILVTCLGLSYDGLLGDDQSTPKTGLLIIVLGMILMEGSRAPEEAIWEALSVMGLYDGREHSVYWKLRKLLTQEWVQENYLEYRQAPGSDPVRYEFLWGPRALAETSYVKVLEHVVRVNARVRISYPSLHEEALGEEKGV
# Chain of UniProt O95819 (O95819 whole entry, looked up): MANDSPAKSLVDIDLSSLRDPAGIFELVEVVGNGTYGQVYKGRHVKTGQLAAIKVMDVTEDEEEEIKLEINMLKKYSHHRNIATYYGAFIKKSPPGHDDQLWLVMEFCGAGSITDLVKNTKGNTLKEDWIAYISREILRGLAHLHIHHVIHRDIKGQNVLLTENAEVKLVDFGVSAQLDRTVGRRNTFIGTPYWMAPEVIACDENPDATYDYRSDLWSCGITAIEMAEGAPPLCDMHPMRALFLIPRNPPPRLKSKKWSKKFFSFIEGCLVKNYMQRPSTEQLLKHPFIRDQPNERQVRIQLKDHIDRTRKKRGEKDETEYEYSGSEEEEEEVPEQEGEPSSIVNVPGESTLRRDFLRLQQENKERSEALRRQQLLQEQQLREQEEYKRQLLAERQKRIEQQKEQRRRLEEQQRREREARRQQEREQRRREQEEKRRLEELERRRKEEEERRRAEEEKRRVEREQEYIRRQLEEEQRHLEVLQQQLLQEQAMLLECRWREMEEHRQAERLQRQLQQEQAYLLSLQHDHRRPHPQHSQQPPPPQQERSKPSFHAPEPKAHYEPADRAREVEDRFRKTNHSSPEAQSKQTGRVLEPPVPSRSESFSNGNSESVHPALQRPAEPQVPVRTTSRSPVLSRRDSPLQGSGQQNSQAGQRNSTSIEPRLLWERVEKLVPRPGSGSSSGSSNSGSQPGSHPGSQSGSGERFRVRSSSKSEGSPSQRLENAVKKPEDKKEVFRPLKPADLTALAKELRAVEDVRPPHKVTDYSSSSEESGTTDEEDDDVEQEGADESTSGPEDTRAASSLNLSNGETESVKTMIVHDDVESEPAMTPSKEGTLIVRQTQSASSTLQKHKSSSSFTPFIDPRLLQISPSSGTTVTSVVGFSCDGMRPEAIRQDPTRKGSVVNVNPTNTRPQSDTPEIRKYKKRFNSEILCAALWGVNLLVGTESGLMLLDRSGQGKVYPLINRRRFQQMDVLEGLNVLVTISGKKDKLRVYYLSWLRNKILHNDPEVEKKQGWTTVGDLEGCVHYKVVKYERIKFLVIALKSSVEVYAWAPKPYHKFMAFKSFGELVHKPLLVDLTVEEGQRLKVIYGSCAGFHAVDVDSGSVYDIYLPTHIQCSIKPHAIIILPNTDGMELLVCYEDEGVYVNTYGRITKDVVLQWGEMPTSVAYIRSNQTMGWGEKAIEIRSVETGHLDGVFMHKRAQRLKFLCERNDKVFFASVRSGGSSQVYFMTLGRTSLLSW
# Chain of UniProt Q2M2Z5 (Q2M2Z5 whole entry, looked up): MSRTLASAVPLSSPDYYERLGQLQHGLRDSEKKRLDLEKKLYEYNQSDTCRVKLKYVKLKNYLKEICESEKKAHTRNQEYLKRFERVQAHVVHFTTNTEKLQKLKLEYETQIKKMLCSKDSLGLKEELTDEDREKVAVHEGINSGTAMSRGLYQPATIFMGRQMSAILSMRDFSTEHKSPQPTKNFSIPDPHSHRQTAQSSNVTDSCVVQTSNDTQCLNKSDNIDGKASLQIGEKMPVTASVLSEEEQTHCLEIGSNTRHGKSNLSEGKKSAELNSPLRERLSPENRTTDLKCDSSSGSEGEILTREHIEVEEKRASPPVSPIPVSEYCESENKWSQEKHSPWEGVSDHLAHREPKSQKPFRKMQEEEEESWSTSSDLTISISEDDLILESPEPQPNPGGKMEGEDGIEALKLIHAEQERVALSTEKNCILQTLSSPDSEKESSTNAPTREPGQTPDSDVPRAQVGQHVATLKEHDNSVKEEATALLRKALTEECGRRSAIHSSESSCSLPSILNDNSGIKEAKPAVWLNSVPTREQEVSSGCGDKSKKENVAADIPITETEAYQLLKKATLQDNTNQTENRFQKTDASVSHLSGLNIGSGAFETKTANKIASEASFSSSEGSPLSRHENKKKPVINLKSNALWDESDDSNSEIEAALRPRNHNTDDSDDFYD
# Chain of UniProt A4D2B0 (A4D2B0 whole entry, looked up): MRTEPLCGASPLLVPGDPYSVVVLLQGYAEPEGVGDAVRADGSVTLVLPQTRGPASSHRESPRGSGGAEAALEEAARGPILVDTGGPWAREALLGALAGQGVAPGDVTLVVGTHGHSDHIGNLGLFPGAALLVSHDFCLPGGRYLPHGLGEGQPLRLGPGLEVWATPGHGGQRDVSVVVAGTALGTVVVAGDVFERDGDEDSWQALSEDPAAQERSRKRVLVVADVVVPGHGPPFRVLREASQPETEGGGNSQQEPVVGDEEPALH
# Chain of UniProt Q32MZ4 (Q32MZ4 whole entry, looked up): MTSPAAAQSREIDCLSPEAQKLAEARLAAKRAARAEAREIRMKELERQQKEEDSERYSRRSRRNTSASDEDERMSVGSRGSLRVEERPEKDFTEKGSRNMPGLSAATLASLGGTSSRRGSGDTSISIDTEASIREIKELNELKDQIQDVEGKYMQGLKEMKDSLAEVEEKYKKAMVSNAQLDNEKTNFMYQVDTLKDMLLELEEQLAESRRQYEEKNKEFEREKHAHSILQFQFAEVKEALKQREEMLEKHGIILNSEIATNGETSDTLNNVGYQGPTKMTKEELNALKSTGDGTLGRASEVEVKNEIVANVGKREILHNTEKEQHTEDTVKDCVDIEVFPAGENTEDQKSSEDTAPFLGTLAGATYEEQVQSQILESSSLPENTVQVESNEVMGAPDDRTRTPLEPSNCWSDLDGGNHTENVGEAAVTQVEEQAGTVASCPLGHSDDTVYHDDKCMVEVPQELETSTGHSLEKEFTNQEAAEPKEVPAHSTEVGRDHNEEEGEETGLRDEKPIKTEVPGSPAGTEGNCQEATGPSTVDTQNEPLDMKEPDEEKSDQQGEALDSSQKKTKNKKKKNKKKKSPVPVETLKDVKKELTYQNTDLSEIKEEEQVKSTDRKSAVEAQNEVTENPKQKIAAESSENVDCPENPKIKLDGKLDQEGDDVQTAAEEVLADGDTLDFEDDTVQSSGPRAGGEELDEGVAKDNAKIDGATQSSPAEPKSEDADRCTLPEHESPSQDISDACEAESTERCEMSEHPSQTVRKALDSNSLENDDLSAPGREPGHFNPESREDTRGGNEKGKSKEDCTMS
# Chain of UniProt P24592 (P24592 whole entry, looked up): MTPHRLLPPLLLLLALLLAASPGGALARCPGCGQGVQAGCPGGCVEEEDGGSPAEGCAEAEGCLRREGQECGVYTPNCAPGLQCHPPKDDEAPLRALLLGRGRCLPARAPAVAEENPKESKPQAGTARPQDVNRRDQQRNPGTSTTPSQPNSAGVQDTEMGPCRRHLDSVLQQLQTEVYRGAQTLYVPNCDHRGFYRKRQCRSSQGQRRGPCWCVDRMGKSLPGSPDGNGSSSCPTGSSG
# Chain of UniProt Q52LA3 (Q52LA3 whole entry, looked up): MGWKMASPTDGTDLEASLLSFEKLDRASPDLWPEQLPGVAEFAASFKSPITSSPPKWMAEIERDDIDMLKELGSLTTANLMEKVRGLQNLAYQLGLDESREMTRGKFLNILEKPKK
target,measurement,setting,value
LSR isoform 3 (UniProt Q86X29),log2 fold change,[1],0.052
same,log2 fold change,[2],-0.138
same,log2 fold change,duvelisib,0.179
same,log2 fold change,tozasertib,-0.324
same,log2 fold change,[3],-0.118
LRRFIP1 isoform 4 (UniProt Q32MZ4),log2 fold change,crizotinib,0.012
same,log2 fold change,[4],0.175
same,log2 fold change,[2],0.59
same,log2 fold change,duvelisib,0.025
same,log2 fold change,gandotinib,0.548
same,log2 fold change,[3],-0.025
same,log2 fold change,doramapimod,-0.016
ITPRID2 (UniProt P28290),log2 fold change,crizotinib,-0.201
same,log2 fold change,[4],0.229
same,log2 fold change,doramapimod,-0.056
same,log2 fold change,ispinesib,-0.035
KIZ (UniProt Q2M2Z5),log2 fold change,crizotinib,-0.032
same,log2 fold change,[2],-0.115
same,log2 fold change,gandotinib,0.063
same,log2 fold change,doramapimod,0.071
same,log2 fold change,ispinesib,-0.047
IGFBP6 (UniProt P24592),log2 fold change,[2],-0.035
same,log2 fold change,duvelisib,0.063
same,log2 fold change,[3],0.14
same,log2 fold change,ispinesib,-0.712 (active)
MAGED1 isoform 2 (UniProt Q9Y5V3),log2 fold change,[1],-0.012
same,log2 fold change,[4],0.096
same,log2 fold change,[2],0.205
same,log2 fold change,duvelisib,0.05
same,log2 fold change,[3],-0.008
MAPK7 (UniProt Q13164),log2 fold change,crizotinib,0.773 (active)
same,log2 fold change,[4],0.03
same,log2 fold change,gandotinib,0.304
same,log2 fold change,doramapimod,0.057
LMBRD1 (UniProt Q9NUN5),log2 fold change,[1],-0.003
same,log2 fold change,[4],0.111
same,log2 fold change,[2],-0.14
same,log2 fold change,duvelisib,-0.037
same,log2 fold change,gandotinib,-0.137
same,log2 fold change,tozasertib,-0.083
same,log2 fold change,[3],-0.031
same,log2 fold change,ispinesib,-0.61 (active)
MFAP3 (UniProt P55082),log2 fold change,[1],-0.012
same,log2 fold change,[4],0.045
same,log2 fold change,duvelisib,0.083
same,log2 fold change,tozasertib,0.009
same,log2 fold change,[3],0.003
LAPTM4B (UniProt Q86VI4),log2 fold change,[1],0.012
same,log2 fold change,gandotinib,0
MFSD12 isoform 3 (UniProt Q6NUT3),log2 fold change,[1],0.17
same,log2 fold change,[2],-0.213
same,log2 fold change,duvelisib,0.109
same,log2 fold change,gandotinib,-0.122
same,log2 fold change,tozasertib,0.063
same,log2 fold change,[3],0.065
MAP4K4 isoform 6 (UniProt O95819),log2 fold change,[1],-0.019
same,log2 fold change,[2],-0.305
same,log2 fold change,duvelisib,-0.152
same,log2 fold change,tozasertib,-0.132
same,log2 fold change,[3],-0.025
LRRCC1 (UniProt Q9C099),log2 fold change,duvelisib,0.09
same,log2 fold change,tozasertib,0.006
same,log2 fold change,[3],0.013
same,log2 fold change,ispinesib,-0.301
LMNA isoform 2 (UniProt P02545),log2 fold change,tozasertib,0.357
KMT5A (UniProt Q9NQR1),log2 fold change,[1],0.018
same,log2 fold change,gandotinib,0.038
LIN52 (UniProt Q52LA3),log2 fold change,duvelisib,-0.087
same,log2 fold change,[3],-0.059
LDLRAP1 (UniProt Q5SW96),log2 fold change,crizotinib,0.004
same,log2 fold change,doramapimod,0.18
same,log2 fold change,ispinesib,-0.088
MAP4 isoform 5 (UniProt P27816),log2 fold change,[1],0.096
same,log2 fold change,[4],-0.159
same,log2 fold change,ispinesib,-0.042
KIF21A (UniProt H0YI78),log2 fold change,ispinesib,-0.041
ING5 (UniProt Q8WYH8),log2 fold change,crizotinib,-0.36
same,log2 fold change,[2],-0.018
same,log2 fold change,tozasertib,-0.079
same,log2 fold change,doramapimod,-0.019
MAPK11 (UniProt Q15759),log2 fold change,crizotinib,-0.115
same,log2 fold change,gandotinib,-0.083
same,log2 fold change,tozasertib,0.268
same,log2 fold change,ispinesib,-0.334
MGRN1 isoform 2 (UniProt O60291),log2 fold change,crizotinib,-0.015
same,log2 fold change,[2],0.225
same,log2 fold change,gandotinib,0.06
same,log2 fold change,tozasertib,-0.136
same,log2 fold change,doramapimod,0.012
same,log2 fold change,ispinesib,-0.225
KXD1 (UniProt Q9BQD3),log2 fold change,[4],0.118
same,log2 fold change,[2],-0.009
same,log2 fold change,duvelisib,0.067
same,log2 fold change,gandotinib,-0.156
same,log2 fold change,tozasertib,-0.046
same,log2 fold change,[3],0.012
same,log2 fold change,ispinesib,-0.078
MAP2K5 (UniProt Q13163),log2 fold change,crizotinib,-0.012
same,log2 fold change,[2],0.072
same,log2 fold change,duvelisib,-0.049
same,log2 fold change,[3],-0.171
same,log2 fold change,doramapimod,0.053
same,log2 fold change,ispinesib,0.123
IKZF1 isoform 2 (UniProt Q13422),log2 fold change,[1],0.081
same,log2 fold change,[2],0.059
same,log2 fold change,tozasertib,0.055
same,log2 fold change,ispinesib,-0.034
MCOLN3 (UniProt Q8TDD5),log2 fold change,gandotinib,0.022
same,log2 fold change,tozasertib,-0.112
same,log2 fold change,ispinesib,-0.255
KIF13A isoform 4 (UniProt Q9H1H9),log2 fold change,[1],-0.363
same,log2 fold change,[2],-0.019
MAP4K2 (UniProt Q12851),log2 fold change,[1],-0.032
same,log2 fold change,[2],-0.129
same,log2 fold change,tozasertib,0.158
same,log2 fold change,doramapimod,-0.091
ITM2C (UniProt Q9NQX7),log2 fold change,[1],0.117
same,log2 fold change,[4],0.239
same,log2 fold change,[2],0.137
same,log2 fold change,duvelisib,-0.034
same,log2 fold change,gandotinib,0.083
same,log2 fold change,[3],0.011
same,log2 fold change,ispinesib,0.051
MAGEA8 (UniProt P43361),log2 fold change,crizotinib,-0.003
same,log2 fold change,[2],0.134
same,log2 fold change,duvelisib,-0.082
same,log2 fold change,gandotinib,-0.472 (active)
same,log2 fold change,tozasertib,-0.007
same,log2 fold change,[3],-0.002
same,log2 fold change,doramapimod,0.037
same,log2 fold change,ispinesib,-0.034
MFSD8 (UniProt Q8NHS3),log2 fold change,crizotinib,-0.013
same,log2 fold change,[4],0.04
same,log2 fold change,[2],-0.023
same,log2 fold change,duvelisib,-0.108
same,log2 fold change,gandotinib,-0.018
same,log2 fold change,tozasertib,0.055
same,log2 fold change,[3],-0.015
same,log2 fold change,doramapimod,0.131
same,log2 fold change,ispinesib,-0.208
IKZF1 (UniProt R9R4D9),log2 fold change,crizotinib,0.028
same,log2 fold change,[2],-0.078
same,log2 fold change,duvelisib,0.042
same,log2 fold change,gandotinib,0.244
same,log2 fold change,tozasertib,-0.066
same,log2 fold change,[3],-0.12
same,log2 fold change,doramapimod,0.235
MBLAC1 (UniProt A4D2B0),log2 fold change,crizotinib,0.038
same,log2 fold change,[2],-0.007
same,log2 fold change,duvelisib,0.019
same,log2 fold change,gandotinib,-0.056
same,log2 fold change,[3],-0.017
same,log2 fold change,doramapimod,0.169
same,log2 fold change,ispinesib,-0.142
